Assay results published in the antibiotic and cytotoxicity screens of Wong et al. (2023).
In all, about 39,000 compounds went through this assay and about 3,300 (8.5%) were called active. Shown is part of a subset that was picked to be rich in actives.

System: HepG2
Experiment: cytotoxicity call (relative viability < 0.9)
Settings: 10 µM

How did the cytotoxicity call turn out when `C[C@@H]1CN([C@H](C)CO)C(=O)c2cccc(NC(=O)c3ccncc3)c2O[C@@H]1CN(C)S(=O)(=O)c1cn(C)cn1` was run?
Its cytotoxicity call is “inactive”.

Which cytotoxicity call does the source give for `COc1ccc(C[C@H](NC(=O)[C@H](C)NC(=O)CN2CCOCC2)C(=O)N[C@@H](Cc2ccccc2)C(=O)[C@@]2(C)CO2)cc1` here?
The cytotoxicity call was “active”.

Which cytotoxicity call does the source give for `CC#CCn1c(N2CCC[C@@H](N)C2)nc2c1c(=O)n(Cc1nc(C)c3ccccc3n1)c(=O)n2C` here?
The cytotoxicity call was “active”.

How did the cytotoxicity call turn out when `O=c1[nH]c(=O)n([C@@H]2C[C@@H](O)[C@@H](CO)O2)cc1F` was run?
The cytotoxicity call was “inactive”.

How did the cytotoxicity call turn out when `C[C@H]1CN([C@@H](C)CO)C(=O)c2cccc(NC(=O)c3nc4ccccc4s3)c2O[C@H]1CN(C)C(=O)Nc1ccc(C(F)(F)F)cc1` was run?
The cytotoxicity call was “active”.

Which cytotoxicity call does the source give for `C[C@@H]1CN([C@@H](C)CO)C(=O)c2cc(NC(=O)CCN3CCOCC3)ccc2O[C@H]1CN(C)C(=O)Nc1ccc(F)cc1` here?
The cytotoxicity call was “inactive”.

For `C[C@@H]1CCCCO[C@H](CN(C)S(=O)(=O)c2ccc(Cl)cc2)[C@H](C)CN([C@@H](C)CO)C(=O)c2cc(NC(=O)C3CCCCC3)ccc2O1`, which cytotoxicity call is on record?
The cytotoxicity call was “inactive”.

Which cytotoxicity call does the source give for `CC(C)N1C[C@H](C)[C@@H](CN(C)Cc2ccc(Oc3ccccc3)cc2)Oc2c(NC(=O)C3CCNCC3)cccc2C1=O` here?
Its cytotoxicity call is “active”.

`C[C@@H]1CN([C@H](C)CO)C(=O)Cc2cc(NC(=O)Nc3cccc4ccccc34)ccc2O[C@H]1CN(C)Cc1ccc(C(=O)Nc2ccccc2N)cc1` was tested. Which cytotoxicity call did it give?
Its cytotoxicity call is “inactive”.

`C[C@H](CO)N1C[C@H](C)[C@@H](CN(C)C(=O)Cc2ccccc2)OCCCC[C@H](C)Oc2ccc(NC(=O)Cc3ccccc3)cc2C1=O` was tested. Which cytotoxicity call did it give?
The cytotoxicity call was “inactive”.

For `CN(CP(=O)(O)CN1CCOCC1)S(C)(=O)=O`, which cytotoxicity call is on record?
Its cytotoxicity call is “inactive”.

Which cytotoxicity call does the source give for `Cc1ccc(S(=O)(=O)Nc2cccc3c2O[C@H](CN(C)C(=O)Nc2cccc4ccccc24)[C@@H](C)CN([C@@H](C)CO)C3=O)cc1` here?
Its cytotoxicity call is “active”.

How did the cytotoxicity call turn out when `N=C(N)SCCN1C(=O)c2ccccc2C1=O` was run?
Its cytotoxicity call is “inactive”.

How did the cytotoxicity call turn out when `CCCN(C)C[C@H]1OCCCC[C@@H](C)Oc2ccc(NS(=O)(=O)c3cn(C)cn3)cc2C(=O)N([C@@H](C)CO)C[C@@H]1C` was run?
The cytotoxicity call was “inactive”.

Which cytotoxicity call does the source give for `C[C@H](CO)N1C[C@H](C)[C@@H](CN(C)S(=O)(=O)c2cn(C)cn2)Oc2c(NC(=O)Nc3ccc(F)cc3)cccc2C1=O` here?
The cytotoxicity call was “inactive”.

`C[C@@H]1CCCCO[C@H](CN(C)Cc2ccc3c(c2)OCO3)[C@H](C)CN([C@H](C)CO)C(=O)c2cc(NS(=O)(=O)c3ccccc3)ccc2O1` was tested. Which cytotoxicity call did it give?
The cytotoxicity call was “inactive”.

With `C[C@@H]1CCCCO[C@H](CN(C)C(=O)CCCN(C)C)[C@@H](C)CN([C@H](C)CO)C(=O)c2cc(NC(=O)Nc3ccc(F)cc3)ccc2O1` as the compound, how does the cytotoxicity call read?
Its cytotoxicity call is “inactive”.

`COc1cc(CC=Cc2ccccc2)c(OC)cc1O` was tested. Which cytotoxicity call did it give?
Its cytotoxicity call is “inactive”.

How did the cytotoxicity call turn out when `CC(=O)c1ccn[nH]1` was run?
The cytotoxicity call was “inactive”.

With `C[C@H](CO)N1C[C@H](C)[C@H](CN(C)S(=O)(=O)c2ccccc2)Oc2c(NC(=O)c3cnccn3)cccc2C1=O` as the compound, how does the cytotoxicity call read?
Its cytotoxicity call is “inactive”.

Which cytotoxicity call does the source give for `C[C@H](CO)N1C[C@H](C)[C@H](CN(C)Cc2ccc(C(F)(F)F)cc2)OCCCC[C@H](C)Oc2ccc(NC(=O)Nc3ccc(C(F)(F)F)cc3)cc2C1=O` here?
The cytotoxicity call was “active”.

`C[C@H]1CN([C@@H](C)CO)C(=O)Cc2cc(NC(=O)Cc3ccccc3)ccc2O[C@H]1CN(C)Cc1ccc(Oc2ccccc2)cc1` was tested. Which cytotoxicity call did it give?
The cytotoxicity call was “active”.
